The list is not random: actives were taken first. Their share in the collection is about 0.43%.
CXXC DNA block – blocks binding of human MLL CXXC domain to DNA; Q03164; MLL-CXXC / FITC-HOXA9 DNA fluorescence polarization; Potency, µM (top dose mostly 115 µM), inactives show at the highest dose activity change, negative = inhibition, most hits filed as inhibitors; 0.037% of 290,000 active; AID 2662; active = well fitted inhibition curve with a large enough effect in the polarisation, with a control signal flat, not every such curve was filed as active; inconclusive = small, poorly fitted or top-dose-only effect, or effect the other way, or a change in a side signal; inactive = no such curve, though single readings can be large or run the other way; the % refers to the polarisation; note: potency is the fitted concentration of half-maximal effect
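Fluorescence polarization: 7 uM MLL-CXXC (stock) preincubated 5 min with compounds, then 50 nM fluorescein-HOX-A9 DNA (stock) added; 30 min ambient. Buffer 50 mM Tris-HCl pH 7.5, 50 mM NaCl, 1 mM DTT, 0.05% BSA.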
Tb PFK block – inhibitors of T. brucei phosphofructokinase | 0.17% of 330,000 active | AID 485367 | O15648 | T. brucei PFK, ADP-Glo luminescence | Potency, µM (top dose mostly 57.5 µM), for inactives: at the highest dose activity, negative = inhibition, most hits filed as inhibitors;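 note: potency is the fitted concentration of half-maximal effect; 0% = uninhibited 1x PFK enzyme wells and -100% = no-enzyme wells; nearly all actives have a fitted effect of over 60% in size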
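Activity is normalized to no-enzyme wells (full inhibition) and 1.25 nM enzyme wells (no inhibition). Reaction: 0.5 mM F6P, 0.1 mM ATP, 45 min RT, ADP-Glo luminescence; concentration-response curves fitted and classed by quality.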
GoLoco inh red – blocks human Gai1 binding to RGS12 GoLoco peptide, red readout; 0.44% of 230,000 active; Potency, µM (highest dose often 61.6 µM), for inactives: at the top dose activity, negative = inhibition, actives largely listed as inhibitors; P63096; Gai1:RGS12 GoLoco peptide FP, rhodamine, 10 min; AID 880; active = well fitted inhibition curve with a large enough effect, not every such curve was filed as active; inactive = no such curve, though single readings can be large or run the other way; note: potency is the fitted concentration of half-maximal effect; % is set by controls: 0 for no effect and ±100 for the full control effect; nearly all actives have a fitted effect of over 30% in size
Target sequence (P63096 whole entry, looked up): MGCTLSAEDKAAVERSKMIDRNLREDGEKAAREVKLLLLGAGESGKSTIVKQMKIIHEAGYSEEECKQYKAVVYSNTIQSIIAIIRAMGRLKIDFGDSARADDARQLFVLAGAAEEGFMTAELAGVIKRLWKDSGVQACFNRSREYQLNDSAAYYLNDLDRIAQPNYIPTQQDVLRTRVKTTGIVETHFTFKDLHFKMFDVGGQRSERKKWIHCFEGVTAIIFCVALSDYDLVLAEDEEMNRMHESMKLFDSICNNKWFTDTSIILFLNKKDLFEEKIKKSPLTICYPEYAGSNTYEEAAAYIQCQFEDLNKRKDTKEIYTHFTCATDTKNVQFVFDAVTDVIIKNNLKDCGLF
Menin-MLL TR inh – menin-MLL binding inhibition, Texas Red mutant peptide | Menin + Texas Red MLL mutant peptide, fluorescence polarization | Potency, µM (top dose mostly 61.6 µM), for inactives: at the top dose FP activity change, negative = inhibition, usual class: inhibitors | 0.23% of 270,000 active | O00255; active = well fitted inhibition curve with a large enough effect in the polarisation, with a control signal flat, not every such curve was filed as active; inconclusive = small, poorly fitted or top-dose-only effect, or effect the other way, or a change in a side signal; inactive = no such curve, though single readings can be large or run the other way; the % refers to the polarisation; note: potency is the fitted concentration of half-maximal effect; % of control where 0% means no effect
Menin MLL FP FL – displaces fluorescein MLL peptide from human menin. Fluorescence polarization, fluorescein-MLL peptide displacement from menin. FP activity change, % at 61.4 µM. 290,000 tested, under 10 active. AID 1766; active = well fitted curve in the direction sought with a large enough effect in the polarisation, not every such curve was filed as active; inconclusive = small, poorly fitted or top-dose-only effect, or effect the other way, or a change in a side signal; inactive = no such curve, though single readings can be large or run the other way; the % refers to the polarisation; note: % of control where 0% means no effect
MLL CXXC FP-Fl – inhibitors of human MLL CXXC domain-DNA interaction; shares compounds with CXXC DNA block; Potency, µM (titrated, usually from 345 µM), for inactives: at the highest dose activity change, negative = inhibition, usual class: inhibitors; AID 624160; 70% of 200 active; MLL CXXC-DNA binding, fluorescein FP; note: potency is the fitted concentration of half-maximal effect; nearly all actives have a fitted effect of over 80% in size
MLL CXXC FP-TR – disrupts human MLL CXXC domain binding to DNA, Texas Red; shares compounds with CXXC DNA block; Potency, µM (doses to about 345 µM), without a hit: at the highest dose activity change, negative = inhibition, actives largely listed as inhibitors; 40% of 200 active; MLL CXXC-DNA binding, Texas Red fluorescence polarization; AID 624161; note: potency is the fitted concentration of half-maximal effect; % is set by controls: 0 for no effect and ±100 for the full control effect; nearly all actives have a fitted effect of over 75% in size
MLL CXXC TRF – MLL CXXC-DNA interaction inhibition, HTRF readout; shares compounds with CXXC DNA block; MLL CXXC-DNA binding, HTRF, biochemical; Potency, µM (highest dose often 172 µM), without a hit: at the top dose activity change, negative = inhibition, usual class: inhibitors; 30% of 210 active; AID 624162; note: % is set by controls: 0 for no effect and ±100 for the full control effect; nearly all actives have a fitted effect of over 80% in size
The depositor's hits bear a star; ? = inconclusive; . = no result shown; [ ] = remark or other dose. Unless noted, calls come from the whole dose curve; as a rule, active = well fitted curve in the direction sought with a large enough effect; inconclusive = small, poorly fitted or top-dose-only effect, or another doubt; inactive = no such curve, though single readings can be large; an effect the other way counts as inactive or inconclusive.

SMILES	CXXC DNA block	Tb PFK block	GoLoco inh red	Menin-MLL TR inh	Menin MLL FP FL	MLL CXXC FP-Fl	MLL CXXC FP-TR	MLL CXXC TRF
COC(=O)c1c(C)[nH]c(C=O)c1-c1ccccc1	3%	0%	5%	.	-2	.	.	.
CC(C)C[C@H](NC(=O)CNC(=O)[C@H](C)NC(=O)[C@H](CC(C)C)NC(=O)[C@H](CCCNC(=N)N)NC(=O)[C@H](Cc1cnc[nH]1)NC(=O)[C@@H](NC(=O)[C@@H](N)C(C)C)[C@@H](C)O)C(=O)N[C@@H](CC(C)C)C(=O)N[C@@H](CO)C(=O)N[C@@H](CCCNC(=N)N)C(=O)N[C@@H](CO)C(=O)NCC(=O)NCC(=O)N[C@H](C(=O)N[C@H](C(=O)N[C@@H](CCCCN)C(=O)N[C@@H](CC(N)=O)C(=O)N[C@@H](CC(N)=O)C(=O)N[C@@H](Cc1ccccc1)C(=O)N[C@H](C(=O)N1CCC[C@H]1C(=O)N[C@H](C(=O)N[C@@H](CC(N)=O)C(=O)N[C@H](C(=O)NCC(=O)N[C@@H](CO)C(=O)N[C@@H](CCCCN)C(=O)N[C@@H](C)C(=O)N[C@@H](Cc1ccccc1)C(N)=O)C(C)C)[C@@H](C)O)C(C)C)C(C)C)C(C)C	.	.	.	-1%	-1	.	.	.
CN1CCCc2cc3c(C(F)(F)F)cc(=O)oc3nc21	28µM*	-6%	4%	-2%	?	45µM*	-16%	22%
O=C1C=C(O)c2cccc3cccc1c23	?	-2%	.	?	?	113µM*	5%	33%
NC(CC(=O)Nc1ccc(Oc2cc(F)c(F)cc2Br)cc1)C(=O)O (configuration not stated)	.	.	.	21%	-1	.	.	.
CC(=O)C1(O)Cc2c(O)c3c(c(O)c2C(OC2CC(N)C(O)C(C)O2)C1)C(=O)c1c(O)cccc1C3=O (configuration not stated)	?	.	.	?	?	4.5µM*	20µM*	270%
COc1ccccc1NC(=S)NC(C)=O	?	3%	8%	-1%	-4	.	.	36%
CC1=NN(c2ccccc2)C(=O)/C1=C/c1cccc(C)c1	?	2%	.	?	?	45µM*	?	-27%
O=C1NN(c2ccccc2)C(=O)/C1=C/c1ccc(Sc2ccc(Cl)cc2)o1	-22%	1%	5%	.	?	.	.	.
O=C1/C(=C\c2cccnc2)CCc2ccccc21	?	-7%	.	-5%	5	?	-15%	28%
COc1ccc(-c2cc(C(=O)OCC(=O)N3CCOCC3)c3ccccc3n2)cc1	.	-3%	.	.	.	.	.	.
COc1ccc(N=Cc2c(O)n(Cc3ccccc3)c(=S)[nH]c2=O)c(OC)c1	32µM*	0%	56%	.	?	159µM*	-1%	8%
C/C(=N/NC(=O)c1cc(O)c(O)c(O)c1)c1ccc([N+](=O)[O-])cc1	11%	?	-9%	?	0	.	.	.
CC(CO)NC(=O)C1C=C2c3cccc4[nH]cc(c34)CC2N(C)C1 (configuration not stated)	32µM*	.	-23%	-15%	?	142µM*	?	24%
COc1cc2c(Nc3ccc(Br)cc3F)ncnc2cc1OCC1CCN(C)CC1	-2%	.	.	-23%	-5	.	.	.
CCOc1cc(C=C2C(=O)NC(=O)NC2=O)cc([N+](=O)[O-])c1O	32µM*	-6%	-12%	?	-7	20µM*	89µM*	19µM*
CCCCCCCCCCCCCC[N+](C)(C)C	0%	.	.	-18%	-1	.	.	.
Cc1ccsc1C=C1C(=O)c2ccccc2C1=O	?	2%	-1%	?	0	10µM*	-4%	14%
O=C(Cc1cccs1)Nc1ccc(S(=O)(=O)Nc2ncccn2)cc1	3%	-7%	78%	18%	?	.	.	.
C#CCOCCOCCOCCNc1nc(N2CCN(C(=O)[C@H](CCCCN)n3cc([C@@H](N)C(C)CC)nn3)CC2)nc(N2CCN(C(=O)[C@H](CCCCN)n3cc([C@@H](N)CO)nn3)CC2)n1 (some centres not stated)	79µM*	?	4%	-4%	-6	5.6µM*	4%	-1%
COC(=O)c1ccccc1OCCOc1ccccc1C(=O)OC	2%	1%	-2%	-5%	-3	.	.	.
Cc1ccc(NC=C(S(=O)(=O)c2ccccc2)S(=O)(=O)c2ccccc2)c(C)c1	-1%	2%[0.46 µM]	5%	-22%	-3	.	.	.
Cc1ccc(C(=O)OCC(=O)N2CCC(c3ccccc3)=N2)c(C)c1	.	0%	.	.	.	.	.	.
Cc1ccc(S(=O)(=O)NC2OC(=O)C(Cl)=C2Cl)cc1 (configuration not stated)	?	6%	-7%	11%	2	89µM*	142µM*	49µM*
COc1ccc(CNC(=O)c2cc(-c3cccs3)on2)cc1	3%	0%	-9%	?	7	.	.	.
SMILES	CXXC DNA block	Tb PFK block	GoLoco inh red	Menin-MLL TR inh	Menin MLL FP FL	MLL CXXC FP-Fl	MLL CXXC FP-TR	MLL CXXC TRF
Cc1cnc(CNc2nc(-c3ccc4c(c3)OCO4)nc3ccccc23)cn1	.	.	4%	37%	-2	.	.	.
CN(C)c1ccc(/C=C2\SC(=S)N(Nc3ncc(C(F)(F)F)cc3Cl)C2=O)cc1	3.2µM*	-2%	-84%	?	?	1.1µM*	113µM*	196%
C=CCNC(=O)N1CCc2nc(-c3ccccc3)c3c(c2C1)CO[C@@H](C)C3	.	.	3%[14.2 µM]	-10%[11.7 µM]	0[11.7 µM]	.	.	.
Cc1[nH][nH]c(=O)c1C(c1ccc(-c2ccc(C(=O)O)cc2)o1)c1c(C)[nH][nH]c1=O	?	?	-15%	-24%	2	-6%	9%	?
COc1cc(/C=C2/C(=O)c3cccc([N+](=O)[O-])c3C2=O)c(Br)cc1O	28µM*	?	20%	?	4	40µM*	80µM*	?
COC(=O)NC(c1ccccc1)[C@@]1(C(=O)OC)CCCC1=O (some centres not stated)	.	.	.	0%[11.7 µM]	0[11.7 µM]	.	.	.
COc1cc(/C=C2\SC(=S)N(Nc3ncc(C(F)(F)F)cc3Cl)C2=O)ccc1O	?	-3%	359%	?	?	.	.	.
CC1CN(c2nc(Nc3ccccc3F)nc(N)c2[N+](=O)[O-])CC(C)O1 (configuration not stated)	-5%	-8%	.	4%	-1	.	.	.
